According to PubChem BioAssay (Tox21):
Results filed as inconclusive are left out. The source made the active and inactive calls. Unless noted, the call rests on the fitted dose curve; in most records, active means well fitted cell-killing curve with a large enough effect in the repeat runs (not every such curve was filed as active); inconclusive means weak or mixed curves, or effect the other way; inactive means no such curve, though single readings can be large or run the other way. Residues, ends and D or L forms follow the SMILES beside them.

target: Bile acid receptor (Homo sapiens) (UniProt Q96RI1); assay: qHTS assay to identify small molecule agonists of the farnesoid-X-receptor (FXR) signaling pathway (AID 743220; active means well fitted activation curve with a large enough effect in the signal ratio in the repeat runs, not every such curve was filed as active; the % refers to the signal ratio); conditions: HEK293T FXR-UAS-bla, beta-lactamase FRET ratio, 16 h; series mostly up to 62.6 µM; activation: at the top concentration
Sequence (Q96RI1 whole entry, looked up): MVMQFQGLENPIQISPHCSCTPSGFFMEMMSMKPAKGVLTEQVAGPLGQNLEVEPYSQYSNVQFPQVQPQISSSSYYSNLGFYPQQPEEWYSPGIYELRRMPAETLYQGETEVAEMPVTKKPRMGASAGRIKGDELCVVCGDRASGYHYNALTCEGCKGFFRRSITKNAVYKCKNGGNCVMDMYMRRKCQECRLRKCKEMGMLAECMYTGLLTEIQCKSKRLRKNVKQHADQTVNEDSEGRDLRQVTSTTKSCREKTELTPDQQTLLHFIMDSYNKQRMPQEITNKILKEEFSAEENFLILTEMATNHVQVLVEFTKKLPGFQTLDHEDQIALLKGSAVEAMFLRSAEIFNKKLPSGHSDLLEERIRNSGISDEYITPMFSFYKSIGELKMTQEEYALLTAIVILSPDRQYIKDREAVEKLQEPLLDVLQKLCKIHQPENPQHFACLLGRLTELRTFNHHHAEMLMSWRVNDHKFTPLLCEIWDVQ
Method in brief: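 FXR-UAS-bla HEK 293T cells carrying a UAS-driven beta-lactamase reporter were plated for 5 h at 37C/5% CO2, then exposed to DMSO-dissolved Tox21 10K compounds for 16 h at 37C. A LiveBLAzer B/G FRET substrate was loaded for 2 h at room temperature before fluorescence reading.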
On the % scale 0 is the no-effect control and ±100 the full control effect.

Compound | outcome
O=C(O)CCC(=O)O | inactive
CC(O)CN(CCN(CC(C)O)CC(C)O)CC(C)O (configuration not stated) | inactive
CC(O)C(=O)O (configuration not stated) | inactive
Cc1ccccc1C(OCCN(C)C)c1ccccc1 (configuration not stated) | inactive
COC(=O)[C@H](Cc1ccccc1)NC(=O)[C@@H](N)CC(=O)O (H-Asp-Phe-OMe) | inactive
O=C1NC(=O)c2ccccc21 | inactive
Cc1ccc(C)c(OCCCC(C)(C)C(=O)O)c1 | inactive
C1N2CN3CN1CN(C2)C3 | inactive
O=c1cc[nH]c(=S)[nH]1 | inactive
Nc1ccc(O)c(C(=O)O)c1 | inactive
CC(C)[C@@H]1CC[C@@H](C)C[C@H]1O | inactive
O=C(c1ccccc1)c1ccccc1 | inactive
COc1ccc2[nH]cc(CCNC(C)=O)c2c1 | inactive
Cc1noc(NS(=O)(=O)c2ccc(N)cc2)c1C | inactive

system: not listed separately; assay: qHTS assay to identify small molecule antagonists of the farnesoid-X-receptor (FXR) signaling pathway - cell viability counter screen (AID 743221); conditions: FXR-bla HEK293T viability, CellTiter-Glo luminescence, 16 h; series mostly up to 62.6 µM; activity change, negative = cytotoxicity: at the top concentration; further: nearly all actives have a fitted effect of over 50% in size
Method in brief: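 Compound effects on cell number were measured as CellTiter-Glo luminescence in HEK 293T cells expressing FXR-UAS-bla, after 16 h at 37 C with 50 uM CDCA (final).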

Compound | outcome
O=C(O)CCC(=O)O | inactive
CCCC(O)C(CC)CO (configuration not stated) | inactive
CC(O)CO (configuration not stated) | inactive
CC(O)CN(CCN(CC(C)O)CC(C)O)CC(C)O (configuration not stated) | inactive
O=C(O)c1cccnc1 | inactive
O=C(O)C(=O)O | inactive
CC(=O)Nc1nnc(S(N)(=O)=O)s1 | inactive
OC(Cn1cncn1)(Cn1cncn1)c1ccc(F)cc1F | inactive
O=C(O)c1cccc([N+](=O)[O-])c1 | inactive
CC(O)C(=O)O (configuration not stated) | inactive
Nc1ccn([C@H]2CC[C@@H](CO)O2)c(=O)n1 | inactive
CC1(C)[C@@H]2CC[C@@]1(C)C(=O)C2 | inactive
Cc1ccccc1C(OCCN(C)C)c1ccccc1 (configuration not stated) | inactive
Nc1ccc(S(=O)(=O)Nc2nccs2)cc1 | inactive
COC(=O)[C@H](Cc1ccccc1)NC(=O)[C@@H](N)CC(=O)O (H-Asp-Phe-OMe) | inactive
O=C1NC(=O)c2ccccc21 | inactive
CCCCCCCCCCCCCCCC(=O)O | inactive
Cc1ccc(C)c(OCCCC(C)(C)C(=O)O)c1 | inactive

Compound | outcome
CC(=O)OCC(COC(C)=O)OC(C)=O | inactive
C1N2CN3CN1CN(C2)C3 | inactive
O=c1cc[nH]c(=S)[nH]1 | inactive
CCCNC(=O)NS(=O)(=O)c1ccc(Cl)cc1 | inactive
Nc1ccc(O)c(C(=O)O)c1 | inactive
NC(N)=NC(=O)c1nc(Cl)c(N)nc1N | inactive
CC(C)[C@@H]1CC[C@@H](C)C[C@H]1O | inactive
Cc1ccc(S(=O)(=O)NC(=O)NN2CCCCCC2)cc1 | inactive
O=C(c1ccccc1)c1ccccc1 | inactive
O=C1CN(/N=C/c2ccc([N+](=O)[O-])o2)C(=O)N1 | inactive
c1ccc2[nH]ccc2c1 | inactive
CCCCC(CC)COC(=O)/C=C/c1ccc(OC)cc1 (configuration not stated) | inactive
COc1ccc2[nH]cc(CCNC(C)=O)c2c1 | inactive
O=C(O)CCCCCCCC(=O)O | inactive
NC(=O)NC1NC(=O)NC1=O (configuration not stated) | inactive
CCCC(CCC)C(=O)O | inactive
O=NO | inactive
Cc1noc(NS(=O)(=O)c2ccc(N)cc2)c1C | inactive

target: Vitamin D3 receptor (Homo sapiens) (UniProt P11473); assay: qHTS assay to identify small molecule agonists of the vitamin D receptor (VDR) signaling pathway (AID 743222; calls by dose curve); conditions: HEK293T VDR-UAS-bla, beta-lactamase FRET ratio, 16 h; series mostly up to 63.5 µM; activation: at the top concentration
Sequence (P11473 whole entry, looked up): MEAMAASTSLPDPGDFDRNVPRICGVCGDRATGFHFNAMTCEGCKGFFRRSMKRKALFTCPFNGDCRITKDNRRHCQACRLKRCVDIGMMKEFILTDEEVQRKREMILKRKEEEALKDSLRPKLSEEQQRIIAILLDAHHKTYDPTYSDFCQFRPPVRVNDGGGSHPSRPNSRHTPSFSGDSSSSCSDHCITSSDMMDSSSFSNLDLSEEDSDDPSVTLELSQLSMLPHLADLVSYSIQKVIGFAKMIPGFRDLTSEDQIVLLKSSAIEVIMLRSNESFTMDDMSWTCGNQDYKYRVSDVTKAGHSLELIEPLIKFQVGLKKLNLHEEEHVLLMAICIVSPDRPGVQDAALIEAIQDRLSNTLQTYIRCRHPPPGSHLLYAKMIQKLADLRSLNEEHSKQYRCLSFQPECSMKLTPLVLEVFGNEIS
Method in brief: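 Cells carrying a VDR-driven beta-lactamase reporter are seeded at 2,000 per well and rested 4 h. Compounds in DMSO are added for 16 h at 37C, and FRET substrate fluorescence is measured after 2 h at room temperature.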

Compound | outcome
O=C(O)CCC(=O)O | inactive
CC(O)CO (configuration not stated) | inactive
CC(O)CN(CCN(CC(C)O)CC(C)O)CC(C)O (configuration not stated) | inactive
O=C(O)C(=O)O | inactive
OC(Cn1cncn1)(Cn1cncn1)c1ccc(F)cc1F | inactive
CC(O)C(=O)O (configuration not stated) | inactive
CC1(C)[C@@H]2CC[C@@]1(C)C(=O)C2 | inactive
Nc1ccc(S(=O)(=O)Nc2nccs2)cc1 | inactive
O=C1NC(=O)c2ccccc21 | inactive
CCCCCCCCCCCCCCCC(=O)O | inactive
CC(=O)OCC(COC(C)=O)OC(C)=O | inactive
C1N2CN3CN1CN(C2)C3 | inactive
CCCNC(=O)NS(=O)(=O)c1ccc(Cl)cc1 | inactive
Nc1ccc(O)c(C(=O)O)c1 | inactive
NC(N)=NC(=O)c1nc(Cl)c(N)nc1N | inactive
CC(C)[C@@H]1CC[C@@H](C)C[C@H]1O | inactive
Cc1ccc(S(=O)(=O)NC(=O)NN2CCCCCC2)cc1 | inactive
O=C(c1ccccc1)c1ccccc1 | inactive
O=C1CN(/N=C/c2ccc([N+](=O)[O-])o2)C(=O)N1 | inactive
c1ccc2[nH]ccc2c1 | inactive
CCCCC(CC)COC(=O)/C=C/c1ccc(OC)cc1 (configuration not stated) | inactive
COc1ccc2[nH]cc(CCNC(C)=O)c2c1 | inactive
O=C(O)CCCCCCCC(=O)O | inactive
NC(=O)NC1NC(=O)NC1=O (configuration not stated) | inactive
CCCC(CCC)C(=O)O | inactive
O=NO | inactive

target: Vitamin D3 receptor (Homo sapiens) (UniProt P11473); assay: qHTS assay to identify small molecule antagonists of the vitamin D receptor (VDR) signaling pathway (AID 743223; active means well fitted inhibition curve with a large enough effect in the signal ratio in the repeat runs, not every such curve was filed as active; the % refers to the signal ratio); conditions: VDR-UAS-bla HEK293T, beta-lactamase FRET ratio, 16 h; series mostly up to 61 µM; activity change, negative = inhibition: at the top concentration
Method in brief: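 Beta-lactamase activity in VDR-bla cells is measured by FRET substrate fluorescence (2 h, room temperature) after cells spend 16 h at 37C with test compound and 3 nM final 1alpha,25-dihydroxyvitamin D3.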

Compound | outcome | activity change, negative = inhibition
O=C(O)CCC(=O)O | inactive | –
CC(O)CO (configuration not stated) | – | -1.33% (inactive)
CC(O)CN(CCN(CC(C)O)CC(C)O)CC(C)O (configuration not stated) | inactive | –
O=C(O)C(=O)O | inactive | –
OC(Cn1cncn1)(Cn1cncn1)c1ccc(F)cc1F | inactive | –
CC(O)C(=O)O (configuration not stated) | inactive | –
CC1(C)[C@@H]2CC[C@@]1(C)C(=O)C2 | inactive | –
Nc1ccc(S(=O)(=O)Nc2nccs2)cc1 | inactive | –
O=C1NC(=O)c2ccccc21 | inactive | –
CCCCCCCCCCCCCCCC(=O)O | inactive | –
CC(=O)OCC(COC(C)=O)OC(C)=O | inactive | –
C1N2CN3CN1CN(C2)C3 | – | 5.49% [at 78.8 µM] (inactive)
CCCNC(=O)NS(=O)(=O)c1ccc(Cl)cc1 | inactive | –
Nc1ccc(O)c(C(=O)O)c1 | inactive | –
NC(N)=NC(=O)c1nc(Cl)c(N)nc1N | inactive | –
CC(C)[C@@H]1CC[C@@H](C)C[C@H]1O | inactive | –
Cc1ccc(S(=O)(=O)NC(=O)NN2CCCCCC2)cc1 | inactive | –
O=C(c1ccccc1)c1ccccc1 | inactive | –
O=C1CN(/N=C/c2ccc([N+](=O)[O-])o2)C(=O)N1 | inactive | –
c1ccc2[nH]ccc2c1 | inactive | –
CCCCC(CC)COC(=O)/C=C/c1ccc(OC)cc1 (configuration not stated) | inactive | –
COc1ccc2[nH]cc(CCNC(C)=O)c2c1 | inactive | –
O=C(O)CCCCCCCC(=O)O | inactive | –
NC(=O)NC1NC(=O)NC1=O (configuration not stated) | inactive | –
CCCC(CCC)C(=O)O | inactive | –
O=NO | inactive | –
